V-ATPase pHluor: regulators of yeast V-ATPase proton pumping, primary screen, pHLuorin cytosolic pH fluorescence; S. cerevisiae; response, % at 10 µM; 0.37% of 350,000 active; in the data active = response mostly above about 7.3%, no sharp cut-off; inactive = mostly below about 5.4%; note: actives read high
tim23-1 inh: growth inhibitors of tim23-1 mutant yeast, primary screen, luminescence, uHTS; S. cerevisiae tim23-1 growth, BacTiter-Glo luminescence, 24 h; inhibition, % at 20 µM; 1.3% of 330,000 active; AID 463212, 2010;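 active = growth inhibition of the mutant yeast at or above 50%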;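 note: temperature-sensitive mutant grown at 25 °C; plate controls were DMSO-treated mutant yeast for no effect and medium wells lacking yeast for full effect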
NALP1 yeast inh: NALP1 inflammasome inhibitors in reconstituted yeast, colorimetric, S. cerevisiae, triplicate retest; 0.61% of 280,000 active; S. cerevisiae NALP1/ASC/caspase-1 growth, X-gal OD620, 72 h; AID 2071, 2009; inhibition, % at 10 µM; in the data active = inhibition mostly above about 24%, no sharp cut-off; inactive = mostly below about 32%
NLRP3 yeast inh: NALP3 inflammasome inhibitors in reconstituted yeast, primary screen, luminescence, uHTS | 0.39% of 330,000 active | inhibition, % at 10 µM | Yeast reconstituted NLRP3/ASC/caspase-1, beta-gal luminescence, 24 h;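 active = inhibition of 50% or more; inactive = inhibition below 50%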;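 note: plate controls were induced DMSO wells for no effect and uninduced yeast grown without galactose for full effect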
TIM10 inh: growth inhibitors of isogenic TIM10 control yeast, primary screen, counter-screen for tim10-1 yeast inhibitor project, luminescence, uHTS; S. cerevisiae TIM10 strain growth, BacTiter-Glo luminescence, 24 h; inhibition, % at 10 µM; 1.4% of 330,000 active; AID 463195, 2010;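 active = inhibition of 40% or more at the single tested concentration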;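 note: wild-type TIM10 isogenic control strain grown at permissive 25 °C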
tim10-1 inh: growth inhibitors of tim10-1 mutant yeast, primary screen, luminescence, uHTS; S. cerevisiae tim10-1 ts strain growth, BacTiter-Glo, 24 h; inhibition, % at 20 µM; 2.2% of 330,000 active;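 active = inhibition of at least 40%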;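 note: mutant grown at 25 °C; 0% = DMSO wells with yeast and 100% = wells holding no yeast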
* hit, by the source's call. Compounds with a hit are over-represented: about 4.2% of the library has one in this group of screens.

How did Cc1cccc(C(=O)Nc2nnc(S(=O)(=O)N3CCC(C)CC3)s2)c1 do in these assays?
V-ATPase pHluor: -2; tim23-1 inh: 30; NALP1 yeast inh: 40*; NLRP3 yeast inh: 4; TIM10 inh: 10; tim10-1 inh: 35

What do the screens show for `Cc1ccc2cccc(NC(=S)NC(=O)c3c(Br)cnn3C)c2n1`?
V-ATPase pHluor: -3; tim23-1 inh: 19; NALP1 yeast inh: -4; NLRP3 yeast inh: 14; TIM10 inh: 18; tim10-1 inh: 38

What do the screens show for `CCCCN(CCCC)Cc1cc2ccccc2c2c1COC2`?
V-ATPase pHluor: 2; tim23-1 inh: -9; NALP1 yeast inh: 44*; NLRP3 yeast inh: -5; TIM10 inh: -4; tim10-1 inh: -15

Results for O=[N+]([O-])c1ccc(N2CCN(Cc3ccc(Br)o3)CC2)cc1 ?
V-ATPase pHluor: -1; tim23-1 inh: 11; NALP1 yeast inh: -7; NLRP3 yeast inh: -19; TIM10 inh: 6; tim10-1 inh: 0

Results for CCOC(=O)C1(Cc2ccc(OC)cc2)CCN(C(=O)c2cc(C)on2)CC1 ?
V-ATPase pHluor: -1; tim23-1 inh: 14; NALP1 yeast inh: 9; NLRP3 yeast inh: 16; TIM10 inh: 5; tim10-1 inh: 11

What do the screens show for `O=C(/C=C/c1cccc([N+](=O)[O-])c1)NCCSCc1c(Cl)cccc1Cl`?
V-ATPase pHluor: 1; tim23-1 inh: 22; NALP1 yeast inh: 27; NLRP3 yeast inh: 33; TIM10 inh: 11; tim10-1 inh: 27

What do the screens show for `Oc1ccc(O)c(/C(=N/Nc2ccccc2)c2ccccc2)c1`?
tim23-1 inh: 24; NALP1 yeast inh: 42*; NLRP3 yeast inh: 5; TIM10 inh: 26; tim10-1 inh: 39

How did COc1ccccc1C(CNC(=O)CN1C(=O)NC(C)(c2ccc3ccccc3c2)C1=O)N1CCCC1 (configuration not stated) do in these assays?
V-ATPase pHluor: -2

What do the screens show for `COc1ccc(C(C#N)Nc2ccccc2)cc1` (configuration not stated)?
tim23-1 inh: -7; NALP1 yeast inh: 13; NLRP3 yeast inh: -9; TIM10 inh: 4; tim10-1 inh: 8

What do the screens show for `Cc1ccccc1C(=O)NNC(=O)C1CC(=O)N(c2ccc3c(c2)OCCO3)C1` (configuration not stated)?
V-ATPase pHluor: -4; tim23-1 inh: 2; NLRP3 yeast inh: -21; TIM10 inh: 3; tim10-1 inh: 2

How did COc1ccc(N(CC(=O)Nc2cc([N+](=O)[O-])ccc2C)S(C)(=O)=O)cc1OC do in these assays?
V-ATPase pHluor: 0; tim23-1 inh: 17; NALP1 yeast inh: 2; NLRP3 yeast inh: -5; TIM10 inh: -20; tim10-1 inh: -6

What do the screens show for `Cc1nc2c(=O)n(C)c(=O)n(C)c2nc1Cl`?
V-ATPase pHluor: -3; NALP1 yeast inh: 94*

How did CC(C)(C)C(=O)COC(=O)c1ccccc1O do in these assays?
V-ATPase pHluor: -3; tim23-1 inh: 6; NALP1 yeast inh: 37*; NLRP3 yeast inh: 10; TIM10 inh: -5; tim10-1 inh: 3

What do the screens show for `CC1CCCN(C(=O)COC(=O)C2CCN(S(=O)(=O)c3ccc4c(c3)OCCO4)CC2)C1` (configuration not stated)?
V-ATPase pHluor: 7; tim23-1 inh: -2; NLRP3 yeast inh: 11; TIM10 inh: 9; tim10-1 inh: 13

Results for COC(=O)COc1ccccc1C(N)=O ?
V-ATPase pHluor: -2; tim23-1 inh: 10; NALP1 yeast inh: 0; NLRP3 yeast inh: 1; TIM10 inh: -5; tim10-1 inh: -2

What do the screens show for `CS(=O)(=O)NCCSc1cc(C(F)(F)F)nc2ccccc12`?
V-ATPase pHluor: 3; tim23-1 inh: 2; NALP1 yeast inh: 9; NLRP3 yeast inh: 7; TIM10 inh: 13; tim10-1 inh: 3

How did COc1ccc(-c2csc(NC(=O)c3ccccc3OC)c2C(=O)O)cc1OC do in these assays?
V-ATPase pHluor: -2; tim23-1 inh: -6; NALP1 yeast inh: -9; NLRP3 yeast inh: 7; TIM10 inh: -8; tim10-1 inh: -32

Results for CCc1noc(C)c1C(=O)Nc1cc(Cl)ccc1N1CCOCC1 ?
V-ATPase pHluor: 5; tim23-1 inh: 26; NLRP3 yeast inh: 7; TIM10 inh: 12; tim10-1 inh: 24

How did Cc1cc2nc(-c3ccc(SCC(=O)N4CCc5ccccc54)nc3)[nH]c2cc1C do in these assays?
V-ATPase pHluor: -1; tim23-1 inh: 24; NALP1 yeast inh: 24*; NLRP3 yeast inh: -14; TIM10 inh: 19; tim10-1 inh: 4

Results for CC(=O)Nc1ccc(NC(=O)C(C)OC(=O)c2cccc(S(=O)(=O)N3CCCCCC3)c2)cc1 (configuration not stated) ?
V-ATPase pHluor: 15*; tim23-1 inh: 13; NLRP3 yeast inh: 19; TIM10 inh: -2; tim10-1 inh: 2

What do the screens show for `Cc1ccccc1CCNC(=O)C1CCN(S(=O)(=O)c2ccc(-n3cnnn3)cc2)CC1`?
V-ATPase pHluor: 0; NALP1 yeast inh: 31*

Results for O=C(O)Cc1ccc(NC(=O)Nc2ccc(Br)cc2)cc1 ?
V-ATPase pHluor: 1; tim23-1 inh: 10; NALP1 yeast inh: 32*; NLRP3 yeast inh: 3; TIM10 inh: 1; tim10-1 inh: 14

What do the screens show for `CC(C)(C)c1nnc(NC(=O)C2CC(=O)N(CCc3ccc(F)cc3)C2)s1` (configuration not stated)?
V-ATPase pHluor: -4; tim23-1 inh: 2; NALP1 yeast inh: 14; NLRP3 yeast inh: 3; TIM10 inh: -5; tim10-1 inh: -5

Results for CC1CCCN(CCOCCOc2ccc(Br)cc2Cl)C1 (configuration not stated) ?
V-ATPase pHluor: 1; tim23-1 inh: 16; NALP1 yeast inh: 48*; NLRP3 yeast inh: 35; TIM10 inh: -24; tim10-1 inh: -22

What do the screens show for `COc1ccc(S(=O)(=O)NCCSCc2ccco2)cc1`?
V-ATPase pHluor: 2; tim23-1 inh: 9; NALP1 yeast inh: 34*; NLRP3 yeast inh: 5; TIM10 inh: 0; tim10-1 inh: 15

What do the screens show for `C#CCOCCOCCOCCNc1nc(N2CCN(C(=O)CCCCCCCCCCNC(=O)[C@H](CCCCN)n3cc(C)nn3)CC2)nc(N2CCN(C(=O)CCCCCCCCCCNC(=O)[C@@H]([C@H](C)CC)n3cc(CCCCCN)nn3)CC2)n1`?
V-ATPase pHluor: -1; tim23-1 inh: 37; NLRP3 yeast inh: 31; TIM10 inh: 7; tim10-1 inh: 34

How did Cc1ccc(NC(=S)Nc2cc(C(=O)O)ccc2N2CC3CC(C2)c2cccc(=O)n2C3)cc1C (configuration not stated) do in these assays?
V-ATPase pHluor: 1; tim23-1 inh: 27; NALP1 yeast inh: 37*; NLRP3 yeast inh: 21; TIM10 inh: 8; tim10-1 inh: 7

From PubChem BioAssay
